Test results published in PubChem BioAssay AID504333 (National Center for Advancing Translational Sciences (NCATS), 2011).
Hit rate of the full screen: of about 360,000 compounds, about 16,000 (4.4%) were called active. Entries that show only a call come without a potency. Inconclusive results (about 9%) are left out. Calls come from the whole dose curve; as a rule, active = well fitted inhibition curve with a large enough effect; inconclusive = small, poorly fitted or top-dose-only effect; inactive = no such curve, though single readings can be large or run the other way. Many of the other results were omitted from the sample, so actives are more common in it than they were.
Note: nearly all actives have a fitted effect of over 60% in size.
Potency is the fitted concentration of half-maximal effect.

What follows are molecules tested against Bromodomain adjacent to zinc finger domain protein 2B (Homo sapiens) (UniProt Q9UIF8) (assay: qHTS Assay for Inhibitors of BAZ2B). Details: AlphaScreen BAZ2B-H3K14Ac peptide displacement; series mostly up to 114 µM.
Bromodomain adjacent to zinc finger domain protein 2B (Homo sapiens), sequence (Q9UIF8 whole entry, looked up, the tested form may be a part): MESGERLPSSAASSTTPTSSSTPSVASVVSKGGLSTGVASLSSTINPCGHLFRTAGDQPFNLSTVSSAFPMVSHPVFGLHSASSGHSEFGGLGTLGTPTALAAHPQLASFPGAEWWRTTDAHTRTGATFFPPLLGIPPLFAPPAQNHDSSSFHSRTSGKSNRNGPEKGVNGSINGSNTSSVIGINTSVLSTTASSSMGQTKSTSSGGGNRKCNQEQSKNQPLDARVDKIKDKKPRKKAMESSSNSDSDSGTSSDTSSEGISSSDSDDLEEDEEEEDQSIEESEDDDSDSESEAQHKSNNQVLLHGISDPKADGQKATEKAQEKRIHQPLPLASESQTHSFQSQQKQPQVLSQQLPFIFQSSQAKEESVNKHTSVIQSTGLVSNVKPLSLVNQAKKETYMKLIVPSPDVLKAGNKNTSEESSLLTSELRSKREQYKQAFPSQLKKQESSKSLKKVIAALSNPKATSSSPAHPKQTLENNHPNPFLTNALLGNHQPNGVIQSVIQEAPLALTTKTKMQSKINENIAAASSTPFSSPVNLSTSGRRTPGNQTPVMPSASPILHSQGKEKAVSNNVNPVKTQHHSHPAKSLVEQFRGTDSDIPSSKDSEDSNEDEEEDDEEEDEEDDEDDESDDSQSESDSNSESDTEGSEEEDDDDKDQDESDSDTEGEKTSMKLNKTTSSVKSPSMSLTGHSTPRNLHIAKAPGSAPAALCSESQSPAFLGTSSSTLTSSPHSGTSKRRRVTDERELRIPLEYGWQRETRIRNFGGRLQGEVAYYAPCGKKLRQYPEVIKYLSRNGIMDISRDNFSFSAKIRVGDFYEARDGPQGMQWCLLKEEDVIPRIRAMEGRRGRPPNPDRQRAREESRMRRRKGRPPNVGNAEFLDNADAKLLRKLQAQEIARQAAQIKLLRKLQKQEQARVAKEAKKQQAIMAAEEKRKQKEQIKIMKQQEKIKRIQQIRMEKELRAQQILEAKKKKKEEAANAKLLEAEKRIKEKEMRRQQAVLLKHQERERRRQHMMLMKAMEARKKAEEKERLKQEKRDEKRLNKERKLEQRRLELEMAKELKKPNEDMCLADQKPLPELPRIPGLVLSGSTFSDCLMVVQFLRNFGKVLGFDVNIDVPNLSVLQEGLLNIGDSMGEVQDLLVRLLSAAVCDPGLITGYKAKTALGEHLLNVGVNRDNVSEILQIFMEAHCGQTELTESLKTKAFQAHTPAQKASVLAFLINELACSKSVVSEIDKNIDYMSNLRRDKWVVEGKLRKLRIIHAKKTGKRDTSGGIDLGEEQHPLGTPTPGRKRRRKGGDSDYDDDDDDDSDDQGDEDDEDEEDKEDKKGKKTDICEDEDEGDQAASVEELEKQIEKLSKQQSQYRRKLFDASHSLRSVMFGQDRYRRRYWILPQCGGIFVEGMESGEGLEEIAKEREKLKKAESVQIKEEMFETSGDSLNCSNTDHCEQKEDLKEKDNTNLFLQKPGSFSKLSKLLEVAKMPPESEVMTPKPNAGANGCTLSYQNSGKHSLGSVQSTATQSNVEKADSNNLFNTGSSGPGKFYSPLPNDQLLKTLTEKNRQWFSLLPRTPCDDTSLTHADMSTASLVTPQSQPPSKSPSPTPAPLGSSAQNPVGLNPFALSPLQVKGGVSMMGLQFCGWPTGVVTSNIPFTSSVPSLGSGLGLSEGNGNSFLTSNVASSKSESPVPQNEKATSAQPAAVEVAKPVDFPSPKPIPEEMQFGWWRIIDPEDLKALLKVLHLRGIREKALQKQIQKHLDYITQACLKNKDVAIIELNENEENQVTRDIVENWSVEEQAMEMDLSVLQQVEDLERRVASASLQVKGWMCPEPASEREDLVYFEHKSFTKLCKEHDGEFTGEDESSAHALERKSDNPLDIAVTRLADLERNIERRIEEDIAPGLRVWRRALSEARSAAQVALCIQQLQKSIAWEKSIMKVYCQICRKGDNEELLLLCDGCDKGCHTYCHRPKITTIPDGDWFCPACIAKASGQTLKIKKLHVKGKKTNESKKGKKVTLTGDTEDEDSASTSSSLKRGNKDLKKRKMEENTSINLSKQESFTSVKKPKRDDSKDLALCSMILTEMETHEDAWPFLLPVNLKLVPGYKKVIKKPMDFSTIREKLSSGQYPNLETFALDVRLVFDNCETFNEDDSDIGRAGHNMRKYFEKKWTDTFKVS
Summary of the method: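 Multi-concentration screen (max 110 uM) measuring displacement of acetylated histone H3 peptide from BAZ2B by AlphaScreen, using 50 nM protein, 50 nM peptide and 10 ug/mL streptavidin donor plus Ni-chelate acceptor beads.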
With `Cc1ccc(OCCCC(=O)N2CCOCC2)c(C)c1` the Potency was “inactive”.
`O=S(=O)(Cc1cc(Cl)nc(-c2cccnc2)n1)c1ccccc1` was tested, and the Potency was “inactive”.
In the case of `CC(C)(C)N(CC#CCC(O)(c1ccccc1)C1CCCC1)CCO` (stereo not given), the Potency is reported as 79.4 µM (active).
In the case of `O=C(CN1C(=O)COc2ccccc21)Nc1ccc(F)cc1`, the Potency is reported as 28.2 µM (active).
With `O=C(O)c1ccc(Cn2c(SCc3ccc(F)cc3)nc3ccncc32)cc1` the Potency was “inactive”.
In the case of `Fc1ccc(-c2nc(Nc3cccc(Cl)c3)nc3c2COc2ccccc2-3)cc1`, the Potency is reported as “inactive”.
In the case of `Cc1ccc(C)c(Nc2nnc(-c3ccc(C)c(S(=O)(=O)N4CCCCC4)c3)c3ccccc23)c1`, the Potency is reported as “inactive”.
`CC1CCC2(CC1)N=C(c1ccccc1)C(=O)N2CC(=O)Nc1ccc(F)c(Cl)c1` (stereo not given) was tested, and the Potency was “inactive”.
With `CCc1nnc(NS(=O)(=O)c2ccc(NC(=S)NC(=O)/C=C/c3cccs3)cc2)s1` the Potency was 50.1 µM (active).
With `Brc1ccccc1C1N=C(c2ccccc2)NO1` (stereo not given) the Potency was “inactive”.
For `O=C(CC1C(=O)N(c2ccccc2)C(=O)N1CCc1cccs1)Nc1ccc(F)cc1` (stereo not given), the Potency was “inactive”.
With `N#C/C(=C(\O)CCl)c1nnc2n1CCCCC2` the Potency was 79.4 µM (active).
For `Cc1cccc(Cn2c(SCc3ccc(C(=O)N4CCC(C)CC4)cc3)nc3ccncc32)c1`, the Potency was “inactive”.
With `N#CC1=C(N)N(c2ccccc2)C2=C(C(=O)CCC2)C1c1ccccc1` (stereo not given) the Potency was “inactive”.
For `CCc1ccc2oc(-c3ccc(C)c(NC(=O)/C=C/c4ccco4)c3)nc2c1`, the Potency was “inactive”.
With `Cc1ccc2nc(-c3ccc(Br)cc3)cn2c1` the Potency was “inactive”.
With `OC(c1nnc(-c2ccccc2)o1)c1cccs1` (stereo not given) the Potency was “inactive”.
For `CCc1nnc(NC(=O)c2ccc(S(=O)(=O)NC3CCCCC3)cc2)s1`, the Potency was “inactive”.
In the case of `CCC(Sc1nc2n[nH]c(C)c2c(=N)n1-c1ccccc1Cl)C(=O)N(CC)CC` (stereo not given), the Potency is reported as “inactive”.
With `COC(=O)c1cc(NC(=O)c2cnc(SC)nc2-c2ccccc2)cc(C(=O)OC)c1` the Potency was “inactive”.
For `N#Cc1c(NC(=O)CSc2nc3ccccc3c(=O)n2Cc2ccco2)sc2c1CCCC2`, the Potency was “inactive”.
In the case of `O=C1Cc2cc(S(=O)(=O)Nc3ccc(OC(F)(F)F)cc3)cc3c2N1CCC3`, the Potency is reported as “inactive”.
In the case of `Fc1ccccc1OCCCCn1cncn1`, the Potency is reported as “inactive”.
In the case of `COc1ccc(-n2cc(-c3ccccc3)c3c(=S)nc[nH]c32)cc1`, the Potency is reported as 79.4 µM (active).
With `O=C(NCc1ccccc1Cl)C1=Cc2cc(Br)ccc2OC1` the Potency was “inactive”.
For `CCc1ccc(NC(=O)N2CCN(C(=O)c3nsc4ccccc34)CC2)cc1`, the Potency was “inactive”.
For `CCOc1ccc(NC(=O)CCC(=O)N2CC(C)Oc3ccc(C)cc32)cc1` (stereo not given), the Potency was “inactive”.
For `Oc1c(C=Nc2cccc3nsnc23)ccc2ccccc12`, the Potency was 50.1 µM (active).
In the case of `CCOc1cccc2cc(-c3cn4c(n3)sc3cc(C)ccc34)c(=O)oc12`, the Potency is reported as “inactive”.
In the case of `O=C(NCc1ccccc1)c1cc(-c2cccc(Cl)c2)on1`, the Potency is reported as “inactive”.
With `Clc1ccc(N/N=C/c2cccs2)nn1` the Potency was 50.1 µM (active).
With `Cc1ccccc1CS(=O)(=O)CC1Nc2ccc(C(=O)NCc3ccc(Cl)cc3)cc2NC1=O` (stereo not given) the Potency was “inactive”.
`N#Cc1c2c(c(-c3ccccc3)[nH]c1=O)CCCC2` was tested, and the Potency was “inactive”.
With `Cc1ccc(N2CC(c3nnc(Cc4ccccc4Cl)o3)CC2=O)cc1` (stereo not given) the Potency was “inactive”.
`COc1ccccc1N1CCN(c2ccc(=O)n(CC(=O)NCc3ccc(OC(C)C)cc3)n2)CC1` was tested, and the Potency was “inactive”.
In the case of `CCN1CCN(C(=O)CSc2ccc(C)cc2)CC1`, the Potency is reported as “inactive”.
In the case of `Cc1ccccc1C(=O)N1CCN(c2ccc(NC(=O)c3cccs3)cc2)CC1`, the Potency is reported as “inactive”.
For `O=C(CSc1oc(-c2ccco2)nc1S(=O)(=O)c1ccccc1)c1ccc(Cl)cc1`, the Potency was “inactive”.
With `Cc1ccc(-n2c(=O)c3cccnc3n2CC(=O)Nc2ccccc2C(F)(F)F)cc1C` the Potency was “inactive”.
In the case of `O=C(Cn1c(=O)nc(-c2ccccc2)c2cc(Cl)ccc21)NCc1ccc(Cl)cc1`, the Potency is reported as “inactive”.
In the case of `CC1(C)CC(=O)C(N=Nc2ccc(S(=O)(=O)N3CCCCCC3)cc2)=C(O)C1`, the Potency is reported as “inactive”.
In the case of `Cc1nc2ccccc2nc1N/N=C/c1ccc(O)cc1O`, the Potency is reported as 25.1 µM (active).
`Cc1ccc(C)c(N2C(=O)N(Cc3c(F)cccc3Cl)c3ccccc3S2(=O)=O)c1` was tested, and the Potency was “inactive”.
`Cc1ccc(S(=O)(=O)NCC(=O)N2CCN(c3ccccn3)CC2)cc1` was tested, and the Potency was “inactive”.
For `COC(=O)c1ccccc1NC(=O)c1cc(-c2ccccc2O)no1`, the Potency was “inactive”.
`Cc1nnc(N2CCC(C(=O)Nc3ccc(F)cc3)CC2)c2nn(-c3ccc(Cl)cc3)c(C)c12` was tested, and the Potency was “inactive”.
For `COC(=O)c1cnn(-c2ccc(C(=O)Nc3ccc(OC(F)(F)F)cc3)cc2)c1N`, the Potency was “inactive”.
With `CC(=O)Nc1ccc(S(=O)(=O)N2CCN(c3ccccc3)CC2)cc1` the Potency was “inactive”.
In the case of `O=C(NCC(c1cccnc1)N1CCc2ccccc21)c1cccc(C(F)(F)F)c1` (stereo not given), the Potency is reported as “inactive”.
In the case of `COc1cccc(N=C2SC(C(=O)Nc3cccc(Cl)c3)CC(=O)N2C)c1` (stereo not given), the Potency is reported as “inactive”.
`COc1ccc(CCNC(=O)c2c3c(nc4ccccc24)C(=O)N(C2CCCCC2)C3)cc1OC` was tested, and the Potency was “inactive”.
For `COc1cc(Cl)c(S(=O)(=O)N2CCN(Cc3ccc4c(c3)OCO4)CC2)cc1Cl`, the Potency was “inactive”.
For `CCOc1cc(/C=C2\C(=N)N3N=C(C)SC3=NC2=O)ccc1OCCOc1ccccc1`, the Potency was “inactive”.
In the case of `c1ccc(COc2ccccc2CNCc2cccnc2)cc1`, the Potency is reported as “inactive”.
In the case of `CC1CCN(S(=O)(=O)c2nnc(NC(=O)COc3ccccc3F)s2)CC1`, the Potency is reported as “inactive”.
With `Cc1cccc(NC(=O)Cn2cc(S(=O)(=O)Cc3ccccc3Cl)c3ccccc32)c1` the Potency was “inactive”.
With `Cc1ccc2onc(CC(=O)N3CCN(c4ccc(Cl)cc4)CC3)c2c1` the Potency was “inactive”.
In the case of `CNC(=O)c1cccc2nc3ccccc3nc12`, the Potency is reported as 50.1 µM (active).
`COc1cc(OC)cc(C(=O)Nc2c(C(=O)Nc3ccc(F)cc3)oc3ccccc23)c1` was tested, and the Potency was “inactive”.
For `Cc1cccc(N2CCN(S(=O)(=O)c3ccc4[nH]c5c(c4c3)CCCCC5)CC2)c1C`, the Potency was “inactive”.
For `CCC(C)c1ccc2oc(-c3ccc(NC(=O)c4cc5ccccc5o4)cc3)nc2c1` (stereo not given), the Potency was “inactive”.
`Cc1ccc(NC(=O)CSc2nc3c([nH]c4ccccc43)c(=O)n2-c2ccccc2)cc1Cl` was tested, and the Potency was “inactive”.
In the case of `CC1(C)N=C(SCc2ccccc2Cl)c2ccccc2N1`, the Potency is reported as “inactive”.
In the case of `COc1ccc(N2C(=O)CS(=O)(=O)C23C(=O)N(Cc2ccc(C)cc2)c2ccccc23)cc1Cl` (stereo not given), the Potency is reported as “inactive”.
With `O=c1nc2s/c(=C\c3ccco3)c(=O)n2nc1Cc1ccccc1` the Potency was 50.1 µM (active).
In the case of `COc1ccc(N(Cc2ccc(N(C)C)cc2)C(=O)c2ccc(S(C)(=O)=O)cc2)cc1`, the Potency is reported as 39.8 µM (active).
With `Cc1cc(C(=O)O)ccc1[N+](=O)[O-]` the Potency was “inactive”.
`Cc1ccc(CCNC(=O)c2ccc3c(c2)N(Cc2cc(C)ccc2C)C(=O)c2ccccc2S3=O)cc1` (stereo not given) was tested, and the Potency was “inactive”.
With `CCOc1ccccc1OCCCNCc1ccccc1` the Potency was 79.4 µM (active).
With `CCS(=O)(=O)N1CCc2cc(C(=O)N3CCN(c4ccccc4OC)CC3)ccc21` the Potency was “inactive”.
`CCCCN1C(=O)c2[nH]nc(-c3ccccc3O)c2C1c1cccc(OCc2ccccc2)c1` (stereo not given) was tested, and the Potency was “inactive”.
In the case of `COc1cccc(OC)c1OCCN1CCN(C(=O)c2ccco2)CC1`, the Potency is reported as “inactive”.
`CCC(=O)N1CCc2cc(Br)cc(S(=O)(=O)NCc3ccc(Cl)cc3)c21` was tested, and the Potency was “inactive”.
For `CC(=O)c1c(C)n(-c2ccc(C)cc2)c2ccc(O)cc12`, the Potency was “inactive”.
With `CN1C2CCC1/C(=C\c1ccccc1Cl)C(=O)/C2=C\c1ccccc1Cl` the Potency was 39.8 µM (active).
For `CCOc1ccc(S(=O)(=O)NCCCn2ccnc2)cc1NC(C)=O`, the Potency was “inactive”.
With `COc1cccc(OCCCN2CCCCCC2)c1` the Potency was 56.2 µM (active).
`O=C(c1ccc(CS(=O)(=O)c2ccccc2)o1)N1CCN(c2ccccc2)CC1` was tested, and the Potency was 56.2 µM (active).
For `C#CCOCCOCCOCCNc1nc(N2CCN(C(=O)[C@H](CCCCN)n3cc(CCC(=O)O)nn3)CC2)nc(N2CCN(C(=O)[C@H](CCCCN)n3cc(CC(C)O)nn3)CC2)n1` (stereo not given in full), the Potency was “inactive”.
With `CCOc1c(Br)cc(/C=C2\C(=O)N(CCC#N)N=C2C)cc1OC` the Potency was “inactive”.
In the case of `CC1CCN(S(=O)(=O)c2ccc3c(c2)N(CC(=O)NCc2ccccc2Cl)C(=O)CO3)CC1`, the Potency is reported as “inactive”.
With `O=C(NCCc1ccc(Cl)cc1)c1cccc(N2CCCC2=O)c1` the Potency was “inactive”.
`Cc1cc(C(=O)COC(=O)CNC(=O)c2ccc(F)cc2)c(C)n1Cc1ccco1` was tested, and the Potency was 50.1 µM (active).
With `CCN1CCN(C2CCCCC2NS(=O)(=O)c2ccc(Cl)cc2)CC1` (stereo not given) the Potency was “inactive”.
In the case of `COc1ccc(CNc2nc(-c3ccc(Cl)cc3)cc(C(F)(F)F)n2)cc1`, the Potency is reported as “inactive”.
With `COc1ccc(C(=O)NNc2cc(C)nc(NNC(=O)c3ccc(OC)cc3)n2)cc1` the Potency was “inactive”.
With `CCCN1CCN(CCCNC(=O)c2ccc3nc(Cc4ccccc4)oc3c2)CC1` the Potency was “inactive”.
For `COc1cccc(CNC(=O)c2ccc3c(c2)sc2nc(-c4cccc(OC)c4)cn23)c1`, the Potency was “inactive”.
In the case of `Cc1ccc(C(=O)N2c3ncnn3C3(CCCCC3)[C@@H]3CCCC[C@@H]32)cc1`, the Potency is reported as “inactive”.
`Cc1cccc(NC(=O)N2CCC(CN3CCc4ccccc4C3)CC2)c1C` was tested, and the Potency was “inactive”.
For `COc1ccc(SCc2cc(=O)c3ccc(C)c(C)c3[nH]2)cc1`, the Potency was “inactive”.
`Cc1cc(NC(=O)CSc2ncc(C(=O)Nc3ccc(Cl)cc3)c(=O)n2C)no1` was tested, and the Potency was “inactive”.
For `COc1ccccc1CNC(=O)c1ccccc1NC(=O)c1nsc2ccccc12`, the Potency was “inactive”.
In the case of `CCOc1ccc(CCNC(=O)c2c(C)oc3ncn(C)c(=O)c23)cc1`, the Potency is reported as “inactive”.
With `Cc1sc2ncn(CC(=O)N3CCN(c4ccc(F)cc4)CC3)c(=O)c2c1S(=O)(=O)N1CCN(c2ncccn2)CC1` the Potency was “inactive”.
With `O=S(=O)(NC1CCCCC1N1CCN(c2ccccc2F)CC1)c1ccccc1` (stereo not given) the Potency was “inactive”.
In the case of `CCOC(=O)c1c(NC(=O)c2cc(CC)on2)sc(C(C)=O)c1C`, the Potency is reported as “inactive”.
In the case of `COCCCn1c(Cc2csc(Nc3cccc(Cl)c3)n2)nnc1SCC(=O)OC1CCCCC1`, the Potency is reported as 39.8 µM (active).
With `CCOC(=O)Cc1csc(NC(=O)CSc2nc(C)cc(=O)[nH]2)n1` the Potency was 50.1 µM (active).
For `COc1ccccc1-c1ccnc2[nH]n(-c3ccccc3)c(=O)c12`, the Potency was “inactive”.
